Rows were chosen to be rich in hits. Some 3.7% of all compounds tested hit in one or more screens of this group.
WRN inhibitor: WRN helicase (human) inhibition. Potency, µM (top dose mostly 114 µM), without a hit: at the highest dose activity change, negative = inhibition, hits mostly inhibitors. Q14191. AID 651768. 360,000 compounds, 0.46% hits. WRN helicase unwinding, fluorescent forked duplex, kinetic; further: potency means the concentration at half of the fitted maximal effect; on the % scale 0 is the no-effect control and ±100 the full control effect; nearly all actives have a fitted effect of over 55% in size
Target sequence (Q14191 whole entry, looked up): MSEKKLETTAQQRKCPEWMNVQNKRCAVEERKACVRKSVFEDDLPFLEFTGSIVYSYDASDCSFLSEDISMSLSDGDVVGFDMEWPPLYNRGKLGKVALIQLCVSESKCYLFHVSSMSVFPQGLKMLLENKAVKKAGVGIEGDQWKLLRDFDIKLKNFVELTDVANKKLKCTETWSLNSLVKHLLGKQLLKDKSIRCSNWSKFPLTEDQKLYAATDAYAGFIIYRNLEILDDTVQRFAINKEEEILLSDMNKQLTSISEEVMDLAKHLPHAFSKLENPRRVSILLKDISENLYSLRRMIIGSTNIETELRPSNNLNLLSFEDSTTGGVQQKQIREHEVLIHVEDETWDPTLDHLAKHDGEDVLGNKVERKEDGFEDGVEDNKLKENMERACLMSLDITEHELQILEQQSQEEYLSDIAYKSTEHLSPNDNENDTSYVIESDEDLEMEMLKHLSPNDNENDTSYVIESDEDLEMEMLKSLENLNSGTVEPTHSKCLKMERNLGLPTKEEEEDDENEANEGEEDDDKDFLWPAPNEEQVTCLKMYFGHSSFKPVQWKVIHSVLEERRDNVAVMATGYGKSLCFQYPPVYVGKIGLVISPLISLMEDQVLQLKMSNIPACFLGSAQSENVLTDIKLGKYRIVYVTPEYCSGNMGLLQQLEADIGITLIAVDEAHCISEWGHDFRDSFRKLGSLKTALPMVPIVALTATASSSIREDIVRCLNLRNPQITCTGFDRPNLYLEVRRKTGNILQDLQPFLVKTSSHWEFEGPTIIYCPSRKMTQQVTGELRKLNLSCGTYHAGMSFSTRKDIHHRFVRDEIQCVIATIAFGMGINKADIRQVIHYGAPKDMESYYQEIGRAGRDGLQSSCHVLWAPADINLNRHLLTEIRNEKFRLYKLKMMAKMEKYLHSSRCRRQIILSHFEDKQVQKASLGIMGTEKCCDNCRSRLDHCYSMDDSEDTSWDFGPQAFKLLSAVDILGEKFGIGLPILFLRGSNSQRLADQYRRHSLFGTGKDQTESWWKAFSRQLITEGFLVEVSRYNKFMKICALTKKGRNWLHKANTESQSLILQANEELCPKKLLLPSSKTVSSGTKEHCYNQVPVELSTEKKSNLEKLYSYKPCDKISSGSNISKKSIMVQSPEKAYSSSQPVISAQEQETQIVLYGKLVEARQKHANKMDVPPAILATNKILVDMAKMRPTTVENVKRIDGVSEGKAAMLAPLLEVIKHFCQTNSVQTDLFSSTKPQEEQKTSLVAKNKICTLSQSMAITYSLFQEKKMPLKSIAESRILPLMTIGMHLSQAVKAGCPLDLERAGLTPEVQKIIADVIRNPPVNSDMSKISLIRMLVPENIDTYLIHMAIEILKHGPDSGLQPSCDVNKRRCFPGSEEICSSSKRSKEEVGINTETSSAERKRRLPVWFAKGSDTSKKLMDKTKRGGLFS
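WRN at 20 nM final preincubated with compound 15 min at room temperature; reaction started with 100 nM fluorophore/quencher forked duplex oligonucleotide and 2 mM ATP final. Unwinding followed kinetically by red fluorescence (ex 525, em 598 nm).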
VDR inh: vitamin D3 receptor (human) inhibition; Potency, µM, for the others: max response, negative = inhibition, actives largely listed as inhibitors; 400,000 compounds, 0.93% hits; VDR-SRC2-3 peptide fluorescence polarization, 2 h; P11473; further: potency means the concentration at half of the fitted maximal effect; on the % scale 0 is the no-effect control and ±100 the full control effect
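FP read-out; VDR + SRC2-3 coactivator peptide; 23 nl compound by pintool; 2 h RT incubation; reagents held at 4 deg C, protected from light.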
TCR act: activates T cell receptor signaling. primary human leukocytes, anti-CD3, IL-2 HTRF, 48 h. 330,000 tested, under 10 active. Potency, µM (series often up to 9.22 µM), for the others: at the top dose activation of IL-2 secretion, usual class: activators; further: % of control where 0% means no effect
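Using a-CD3 beads without co-stimulation, primary human leukocytes were exposed to compounds for 48 hr. An HTRF IL-2 kit measured the cytokine, with europium-to-d2 energy transfer producing emission at 665nm upon 320nm excitation.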
PI5P4K alpha inh: blocks human PI5P4K alpha kinase activity; PI5P4Kalpha enzyme, ADP-Glo luminescence, 60 min; stronger effect = lower value; max response, %; 330,000 compounds, 1.2% hits; AID 652105; active means max response of -50% or lower; inconclusive means between -30% and -50%; inactive means -30% or higher; further: value at the top dose of about 77 µM; on the % scale 0 is the no-effect control and ±100 the full control effect
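Compounds were pin-transferred onto PI5P4Kalpha and substrate in HEPES pH 7.4 buffer with EGTA, CHAPS and 5% DMSO. ATP (5 microM final) started the reaction, which ran 60 minutes at room temperature before ADP-Glo detection.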
FEN1 inh-1: blocks human flap endonuclease 1. P39748. Recombinant FEN1 flap cleavage, fluorescence, 15 min. Potency, µM (series often up to 114 µM), for inactives: top-dose activity change, negative = inhibition, most hits filed as inhibitors. 390,000 compounds, 0.35% hits; further: potency means the concentration at half of the fitted maximal effect; on the % scale 0 is the no-effect control and ±100 the full control effect; nearly all actives have a fitted effect of over 65% in size
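FEN1 at 10 nM, compound pretreatment for 15 min (room temperature), 50 nM final substrate to initiate; endpoint reads at 0 and 15 min; DMSO-only plates used as vehicle background.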
PLK1 PBD inh: blocks phosphopeptide binding to human PLK1 polo-box domain; P53350; 360,000 compounds, 2.8% hits; Potency, µM, for inactives: max response, negative = inhibition, most hits filed as inhibitors; Plk1 PBD binding of FITC phosphopeptide, fluorescence polarization; further: potency means the concentration at half of the fitted maximal effect; series mostly up to about 57 µM; on the % scale 0 is the no-effect control and ±100 the full control effect; nearly all actives have a fitted effect of over 65% in size
FEN1 inh-2: confirmation of human FEN1 inhibitors | shares compounds with FEN1 inh-1 | FEN1 flap cleavage, TAMRA/BHQ2 fluorogenic DNA substrate | Potency, µM, most hits filed as inhibitors | 880 compounds, 79% hits; further: potency means the concentration at half of the fitted maximal effect; nearly all actives have a fitted effect of over 60% in size
Starred values were filed as active, the others as inactive; ? = inconclusive; · = no result shown; [ ] = remark or other dose. Unless noted, the call rests on the fitted dose curve; in most records, active means well fitted curve in the direction sought with a large enough effect; inconclusive means small, poorly fitted or top-dose-only effect, or another doubt; inactive means no such curve, though single readings can be large; an effect the other way counts as inactive or inconclusive.

SMILES	WRN inhibitor	VDR inh	TCR act	PI5P4K alpha inh	FEN1 inh-1	PLK1 PBD inh	FEN1 inh-2
CCc1ccc(CNC(=O)c2ccc(NC(=O)N3CC(C)Sc4ccccc43)cc2)cc1 (stereo unspecified)	·	15%	·	·	4%	·	·
O=C1c2cccc3c(Cl)ccc(c23)C(=O)N1O	?	17%	·	·	0.5µM*	-4%	1.1*
Fc1ccc(N2C(=S)SC(=Nc3ccccc3)C2=Nc2ccccc2)cc1	-7%	-11%	1%	-4	-18%	-2%	·
O=C(N/N=C/c1cccnc1)c1cc(Br)ccc1O	-3%	12%	4%	-6	6%	5%	·
O=C(O)c1ccc2cccnc2c1O	-28%	15%	0%	-17	22µM*	-14%	7.6*
Cc1cccc(N2CCn3c2nc2c3c(=O)n(C/C=C/c3ccccc3)c(=O)n2C)c1	·	9%	·	·	6%	·	·
CCN(CC)CCNC(=O)c1cc2c(-c3cccc(OC)c3)nn(C)c2s1	52%	12%	2%	-4	?	-1%	38*
CCc1nnc(N/N=C/c2c(Cl)cccc2Cl)n1N	-8%[11.6 µM]	-2%	·	·	7%	-5%	?
CCCCn1c(O)c(N=NC(=O)c2ccccc2NS(=O)(=O)c2cccs2)c2ccccc21	-23%[57.1 µM]	-18%	0%[46.1 µM]	?	5%	-9%	·
COCCn1c(C)cc(C(=O)COC(=O)c2ccc([N+](=O)[O-])o2)c1C	1%	-1%	-49%	-2	?	-3%	15*
CC1CCCN(S(=O)(=O)c2cc(C(=O)NCc3ccccc3Cl)n(C)c2)C1 (stereo unspecified)	·	-11%	·	·	-11%	·	·
CN(Cc1ccccc1)S(=O)(=O)c1cc(Br)cc2c1N(C(=O)C1CC1)CC2	·	11%	·	·	15%	·	·
Cc1cc2oc3cc(NCCC4CCCN4C)ccc3c(=O)c2cc1C (stereo unspecified)	-29%	-11%	-5%	-12	35µM*	-6%	34*
O=C(O)c1ccc(N2C(=O)c3cccc4c(C(=O)O)ccc(c34)C2=O)cc1	50µM*	29%	-1%	?	50µM*	0%	21*
O=C(N/N=C/c1cc(Br)c(O)c(Br)c1)c1cc2c(ccc3ccccc32)o1	35µM*	-16%	·	-103*	56µM*	21µM*	43*
CC(C)(C)OC(=O)NCCCC1=CC2=CC(=O)C(C)(OC(=O)c3ccc(Cl)nc3)C(=O)C2=CO1 (stereo unspecified)	·	-2%	·	·	·	·	·
CC1CCCCC1NC(=O)COC(=O)c1ccc([N+](=O)[O-])o1 (stereo unspecified)	-9%[11.6 µM]	8%	-4%	-4	-26%	-24%	9.5*
O=C(C[n+]1ccccc1Cl)c1ccc(F)cc1	·	·	·	·	-7%	·	·
CC(C)Cn1c(N)c(C(=O)COC(=O)c2ccc([N+](=O)[O-])o2)c(=O)n(C)c1=O	2%[11.6 µM]	-14%	5%	-7	?	-12%	9.5*
COC(=O)C1(C(=O)OC)Cc2ccccc2N(S(=O)(=O)c2ccc(C)cc2)C1CC(C)=O (stereo unspecified)	6%	·	·	8	·	-9%	·
O=C(NNc1cc(N2CCOCC2)nc(N2CCOCC2)n1)c1ccc([N+](=O)[O-])cc1	0%[11.6 µM]	-8%	1%	6	-1%	-5%	?
Nc1cccc2[nH]cnc12	·	·	·	·	-19%	·	·
CC(=O)c1sc(NC(C)c2ccccc2)nc1C (stereo unspecified)	2%	17%	2%	4	1%	-2%	·
COc1ccccc1CN(C)CC(=O)c1c(C)[nH]c2ccccc12	·	·	·	·	-16%	·	·
CN=c1scc(C)n1/N=C/c1ccc(O)c(O)c1O	20µM*	-3%	-1%	?	79µM*	6.7µM*	34*
SMILES	WRN inhibitor	VDR inh	TCR act	PI5P4K alpha inh	FEN1 inh-1	PLK1 PBD inh	FEN1 inh-2
O=C(Nc1ccc(N2CCN(C(=O)c3ccccc3)CC2)cc1)c1ccc([N+](=O)[O-])o1	-8%[11.6 µM]	-12%	-2%	-3	-1%	-13%	27*
O=C(COC(=O)c1ccc([N+](=O)[O-])s1)c1ccc[nH]1	-6%[11.6 µM]	-8%	-3%[46.1 µM]	?	-22%	-5%	3.4*
O=C(NCc1ccc(Cl)cc1)C(=O)Nc1cccc(Br)c1	·	10%	·	·	17%	·	·
Cc1ccc(NC(=O)COC(=O)c2ccc([N+](=O)[O-])o2)cc1S(=O)(=O)N1CCCCC1	-5%	0%	·	2	?	0%	27*
COC(=O)c1ccc(NC(=O)c2ccc(NC(=O)c3ccco3)cc2)cc1	-14%	19%	-4%	-17	?	2%	?
Cc1cc(NC(=O)c2ccc(C(C)(C)C)cc2)no1	9%	4%	-1%	0	-2%	?	·
COc1ccc(/C=N/Nc2cc(C)nc3ccc(OC)cc23)c(OC)c1	13µM*	0%	0%	?	22µM*	-5%	19*
O=C(Nc1cccc(-c2nc3ncccc3o2)c1)c1ccc(-c2cccc(Cl)c2Cl)o1	·	?	·	·	-30%	·	·
O=C(NC1CC(=O)N(c2ccccc2)C1)c1ccc(S(=O)(=O)N2CCCCC2)cc1 (stereo unspecified)	·	-14%	·	·	13%	·	·
O=C(CCCn1c(=O)c2cccn2c2ccccc21)Nc1cc(C(F)(F)F)ccc1Cl	·	-3%	·	·	2%	·	·
O=C(Nc1cc(C(=O)Nc2ccccc2C(=O)O)cc(C(=O)Nc2ccccc2C(=O)O)c1)c1ccccc1	40µM*	?	1%	-82*	25µM*	21µM*	34*
CC1CCc2c(sc(NC(=O)CCCn3cnc([N+](=O)[O-])n3)c2C(N)=O)C1 (stereo unspecified)	1%	-14%	-1%	-1	2%	-4%	·
CCN(CC)CCNC(=O)c1cc2c(-c3ccc(Cl)cc3)nn(C)c2s1	48%	-21%	-7%	-1	28µM*	-6%	38*
O=C(N/N=C/c1cc(Cl)c(O)c(Cl)c1)c1cc2c(ccc3ccccc32)o1	?	-19%	-2%	-77*	50µM*	24µM*	?
COc1ccc(OC)c(/C(O)=C/C(=O)C(=O)Nc2cc(C)cc(C)c2)c1	-10%	-8%	-3%	2	?	-7%	43*
COc1ccc2c(c1)N(C)/C(=C/c1cccc[n+]1C)S2	-1%[11.6 µM]	13%	-1%	-2	20µM*	4%	?
Nc1ncnc2c1ncn2[C@@H]1O[C@H](CNCc2ccccc2)[C@@H](O)[C@H]1O	-4%	-1%	5%	1	-1%	-14%	·
O=C1CN(C(=O)COC(=O)c2ccc([N+](=O)[O-])s2)c2ccccc2N1	-1%	-20%	-4%	6	?	-5%	7.6*
COc1cccc(NC(=O)/C(C#N)=C\c2cn(Cc3ccc(C)cc3)c3ccccc23)c1	·	-10%	·	·	-6%	·	·

Bioassay records from PubChem BioAssay.
